A number with no mark means an inactive call. Records with an inconclusive call do not appear. Active and inactive are the calls of the source. Calls follow the shape of the dose curve; as a rule, active = well fitted curve in the direction sought with a large enough effect; inconclusive = small, poorly fitted or top-dose-only effect, or another doubt; inactive = no such curve, though single readings can be large; an effect the other way counts as inactive or inconclusive.

Test system in one assay: not listed separately
Nature of the assay: qHTS for Inhibitors of ATXN expression: Validation (AID 588378). Also: nearly all actives have a fitted effect of over 75% in size. Also: potency is read from the fitted curve at half-maximal effect. As to activity change, negative = inhibition: % is scaled to controls: 0 for no effect and ±100 for the full control effect. The settings on record: cell-based ATXN2 expression reporter assay, luminescence; series mostly up to 57.1 µM; activity change, negative = inhibition: at the top concentration. An outline of the steps:
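After a 2 h attachment and 24 h compound incubation, HEK293-ATXN2-FFLuc wells are read for fluorescence at 405 nm excitation/525 nm emission as a viability measure, then for Bright-Glo luminescence reflecting ATXN2 expression.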
Consider `C1CCc2nnnn2CC1`, for which the “activity change, negative = inhibition” value is -10.2%.
As to `CC(C)COC(=O)OCN1C(=O)CN(CCN2CC(=O)N(COC(=O)OCC(C)C)C(=O)C2)CC1=O`, the “activity change, negative = inhibition” value is -2.24%.
Still for that read-out and setting: with `C[N+]1(CCCCC[N+]2(C)CCCC2)CCCC1` the figure was 21.2%; with `C[C@@H]1C(=O)NC2=Nc3cccc(Cl)c3CN21`, 4.39%.
Consider `O=C1CCC(c2ccc(-n3ccnc3)cc2)=NN1`, for which the “activity change, negative = inhibition” value is 3.93%.
The same measure, in the same setting: then `CCCC1O[C@@H]2C[C@H]3[C@@H]4CCC5=CC(=O)C=C[C@]5(C)[C@H]4[C@@H](O)C[C@]3(C)[C@]2(C(=O)CO)O1` (some centres not stated), with 9.49%.
The same measure, in the same setting: with `N[C@@H](Cc1cnc[nH]1)C(=O)O` the figure was 2.74%; with `COc1cc2c(cc1O)CC[C@@H]1[C@@H]2CC[C@]2(C)[C@@H](O)CC[C@@H]12`, -2.58%; with `COC(=O)[C@H]1[C@H]2C[C@H]3c4[nH]c5ccccc5c4CCN3C[C@H]2CC[C@@H]1O`, -17.8%.
On the same count and under the same terms, then `N[C@H](CO)C(=O)O`, with 0.237%; and `CC(=O)O[C@H]1C[C@@H]2CC[C@@H]3[C@H](CC[C@@]4(C)[C@H]3C[C@H]([N+]3(C)CCCCC3)[C@@H]4OC(C)=O)[C@@]2(C)C[C@@H]1[N+]1(C)CCCCC1`, with 24.6%; and `Nc1cc(Cl)c(NC2=NCCN2)c(Cl)c1`, with -5.43%.
As to `O=C(O)c1cc2cc(Cc3cccnc3)ccc2o1`, the “activity change, negative = inhibition” value was 5.01%.
As to `CC1(C)CCC(NC(=O)[C@@H](N)CCC(=O)O)CC1`, the “activity change, negative = inhibition” value was -4.17%.
As for `CC[C@H](C)C(=O)O[C@H]1CCC=C2C=C[C@H](C)[C@H](CC[C@@H]3C[C@@H](O)CC(=O)O3)[C@H]21`, the “activity change, negative = inhibition” value was 26.6%.
As to `CNCCC=C1c2ccccc2CCc2ccccc21`, the Potency was 15.8 µM (active).
Take `COc1cc(NS(C)(=O)=O)ccc1Nc1c2ccccc2nc2ccccc12`: the Potency was 0.355 µM (active).
Regarding `CCCn1c(=O)[nH]c(=O)c2[nH]cnc21`, the “activity change, negative = inhibition” value was 5.47%.
In the case of `C[C@]12CC[C@@H]3c4ccc(O)cc4CC[C@H]3[C@@H]1CC[C@@H]2O`, the “activity change, negative = inhibition” value is -9.39%.

For another assay, the target named is DNA dC->dU-editing enzyme APOBEC-3G (Homo sapiens) (UniProt Q9HC16). Nature of the assay: qHTS for inhibitors of Vif-A3G interactions: Validation (AID 588379). Also: 0% is about no effect. Conditions: Vif-A3G protein interaction assay; series mostly up to 46.1 µM; activity change, negative = inhibition: at the top concentration. An outline of the steps: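 Yellow fluorescence (Ex 488, Em 500-530) of Vif-coexpressing HeLa A3G-eYFP cells, scanned by Acumen cytometer, reports blocked A3G degradation. Cells plated at 700/well overnight at 37 deg C before compound addition, then a further overnight compound incubation at 37 deg C.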
Sequence of DNA dC->dU-editing enzyme APOBEC-3G (Homo sapiens) (Q9HC16 whole entry, looked up): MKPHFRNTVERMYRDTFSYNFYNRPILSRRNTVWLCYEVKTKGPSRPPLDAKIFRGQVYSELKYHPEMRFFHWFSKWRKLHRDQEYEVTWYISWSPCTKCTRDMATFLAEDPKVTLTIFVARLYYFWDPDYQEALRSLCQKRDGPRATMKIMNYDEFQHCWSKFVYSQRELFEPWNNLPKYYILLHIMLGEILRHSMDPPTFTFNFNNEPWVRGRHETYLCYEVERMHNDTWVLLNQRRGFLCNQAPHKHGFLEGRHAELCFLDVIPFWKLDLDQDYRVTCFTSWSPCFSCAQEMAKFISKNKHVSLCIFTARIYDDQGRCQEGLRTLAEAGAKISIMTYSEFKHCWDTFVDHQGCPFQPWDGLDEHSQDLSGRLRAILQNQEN
(In qHTS, concentration-response curves come from the screen itself.)
`CN=C(NC#N)NCCSCc1csc(N=C(N)N)n1`: the “activity change, negative = inhibition” value is -0.335%.
Consider `CCN1CCC[C@H]1CNC(=O)c1c(OC)ccc(Br)c1OC`, for which the “activity change, negative = inhibition” value is -16.7%.
`C[C@@H]1CN(CCCn2c3ccccc3c3ccccc32)C[C@H](C)N1`: the “activity change, negative = inhibition” value was -10.3%.
Consider `CC(C)NC[C@@H](O)COc1cccc2ccccc12`, for which the molecule was called inactive.
With `COc1cc(-c2ccc(=O)[nH]n2)ccc1OC(F)F`, the “activity change, negative = inhibition” value was 0.201%.
In the case of `Nc1nc2ncc(CNc3ccc(C(=O)N[C@@H](CCC(=O)O)C(=O)O)cc3)nc2c(=O)[nH]1`, the “activity change, negative = inhibition” value was 4.44%.
For `CC[N+](CC)(CCNC(=O)C(=O)NCC[N+](CC)(CC)Cc1ccccc1Cl)Cc1ccccc1Cl`, the “activity change, negative = inhibition” value was -1.8%.
Take `COc1c(C)c2c(c(O)c1C/C=C(\C)CCC(=O)O)C(=O)OC2`: the outcome was inactive.

The values above are taken from PubChem BioAssay (NCATS).
